Data reported in PubChem BioAssay AID1578 (Sanford-Burnham Center for Chemical Genomics, 2009).
The campaign covered roughly 290,000 compounds. About 3,000 (1%) were called active. The sample holds actives, similar compounds and a random draw of the others, so the mix is not that of the screen. Cut-off read from the data, not from the text of the source: active = inhibition mostly above about 36% (no sharp cut-off); inactive = mostly below about 34%.

Assay: inhibition of NOD1-driven NF-kB reporter – cell-based, luminescence, uHTS, primary screen (AID 1578);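 note: HEK-293T reporter cells stimulated with the NOD1 agonist gamma-tri-DAP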
Conditions: NOD1-driven NF-kB luciferase reporter cells, at 4 µM, stronger effect = higher value

Row | SMILES | inhibition
1 | COc1cc(OC)c(OC)cc1/C=C/c1cc(C(F)(F)F)[nH]c(=O)n1 | -1% (inactive)
2 | CCOC(=O)/C=C/C(=O)OCC(=O)NC(c1ccccc1)c1ccccc1 | 25.7% (inactive)
3 | CCOC(=O)CC1C(=O)NCCN1c1nc2ccc(C)cn2c(=O)c1/C=C1\SC(=S)N(CC(C)C)C1=O (stereo not drawn) | 3.2% (inactive)
4 | O=C(Nc1ccc(S(=O)(=O)Nc2nccs2)cc1)c1ccc(F)cc1 | -13.9% (inactive)
5 | CCN(CC)Cc1c(C(=O)N/N=C/c2ccc(OCc3ccccc3C)cc2)nnn1-c1nonc1N | -6.7% (inactive)
6 | O=C(N/N=C/C(Br)=C/c1ccccc1)c1cccnc1 | 10.1% (inactive)
7 | CCCOc1ccc(/C=C/C(=O)Nc2ccc([N+](=O)[O-])cc2C)cc1 | 0.8% (inactive)
8 | CCOC(=O)c1c(/N=C/N(C)C)sc(C=O)c1-c1ccccc1 | -24.2% (inactive)
9 | O=C(NCc1ccc2c(c1)OCO2)c1nc(S(=O)(=O)Cc2ccccc2)ncc1Cl | 16.2% (inactive)
10 | CCN1CCN(Cc2ccc(NC(=O)c3ccc(C)c(NC(=O)c4ccnnc4)c3)cc2C(F)(F)F)CC1 | 3.7% (inactive)
11 | c1ccc(-c2nc3ccccc3[nH]2)cc1 | -1.5% (inactive)
12 | CC(C)Cn1c(N)c(C(=O)COC(=O)Cc2cccs2)c(=O)n(C)c1=O | -8.8% (inactive)
13 | O=C(Cc1cccs1)Nc1nc2c(ccc3ccccc32)s1 | 35.8% (active)
14 | COc1ccc(-c2c3c(nc4sc5c(=O)[nH]c(C)nc5c24)CCC3)cc1 | -23.6% (inactive)
15 | O=C1OCCC1Sc1nnc(-c2ccccc2)o1 (stereo not drawn) | 0.8% (inactive)
16 | O=[N+]([O-])c1cccc(-c2nc(-c3ccccc3)c(-c3cccs3)[nH]2)c1 | -1.1% (inactive)
17 | Cc1nc2cc(NC(=O)Nc3ccccc3Cl)ccc2n1C | 53% (active)
18 | Cc1ccc(S(=O)(=O)NC(C)(C)CSc2ncccn2)cc1 | -3.5% (inactive)
19 | CCC(C)NC(=O)c1ccc2nc(Cc3ccc(OC)cc3)oc2c1 (stereo not drawn) | -14.9% (inactive)
20 | Cc1nnn(C23C[C@@H]4C[C@@H](CC(C(=O)N5CCN(c6ccccc6)CC5)(C4)C2)C3)n1 | -7% (inactive)
21 | Cc1oc(-c2ccc(Cl)cc2)nc1CN1CCC(C(=O)NCCCN2CCCC2=O)CC1 | 17.3% (inactive)
22 | COc1cccc(NC(=O)CN2C(=O)COc3ccc(Cl)cc32)c1 | 26.8% (inactive)
23 | Cc1c(C)c2ccc(O[C@@H]3O[C@H](CO)[C@H](O)[C@H](O)[C@H]3O)cc2oc1=O | -1% (inactive)
24 | CCN1C(=O)CS/C1=N\S(=O)(=O)c1ccccc1 | 4.8% (inactive)

Row | SMILES | inhibition
25 | NC(=O)C1CCN(C(=O)c2ccc3c(c2)S(=O)(=O)c2ccccc2C3=O)CC1 | 1.2% (inactive)
26 | Nc1c(S(=O)(=O)O)cc(NC(=O)c2ccccc2)c2c1C(=O)c1ccccc1C2=O | 11.8% (inactive)
27 | O=S(=O)(/N=C(\Sc1ccc(Cl)cc1)c1ccccc1)c1ccccc1 | 3.3% (inactive)
28 | COc1ccc(Cn2c3nc4ccccc4nc3c3c(=O)n(Cc4ccco4)cnc32)cc1 | 32.5% (inactive)
29 | CCOC(=O)N1CCN(C(=O)c2cc3cc(OC)c(OC)cc3[nH]2)CC1 | -3.4% (inactive)
30 | CCOC(=O)C1CCN(Cc2cc(C(C)(C)C)c(O)c(C(C)(C)C)c2)CC1 | 43.8% (active)
31 | Cn1c(=O)c2c(nc(SCC(=O)NCC3CCCO3)n2Cc2ccc(F)cc2)n(C)c1=O (stereo not drawn) | -8.2% (inactive)
32 | COc1cccc(CN2CCNC(=O)C2CC(=O)N2CCCCO2)c1OC (stereo not drawn) | -10.5% (inactive)
33 | CC(NC(=O)C1CC=CCC1C(=O)O)C1CC2CCC1C2 (stereo not drawn) | -30.7% (inactive)
34 | Cc1ccccc1Cn1c(C)nc2ccc([N+](=O)[O-])cc2c1=O | -19.5% (inactive)
35 | Cc1nsc(Nc2ccc([N+](=O)[O-])cc2)c1C#N | 60.4% (active)
36 | Cc1cccc(NC(=S)NNC(=S)NC2CCCCC2)c1C | -15.3% (inactive)
37 | CC12CC(NC(=O)N1c1cccc(C(=O)N3CCN(c4ccccn4)CC3)c1)c1ccccc1O2 (stereo not drawn) | -1.9% (inactive)
38 | c1ccc(C(c2nnnn2C2CCCC2)N2CCN(c3nc4ccccc4s3)CC2)cc1 (stereo not drawn) | 8.2% (inactive)
39 | Clc1cncc(Cl)c1N/N=C/c1ccncc1 | 75.3% (active)
40 | CC(C)CC(NC(=O)C1CCC(C)CC1)C(=O)N1CCN(c2ccccn2)CC1 (stereo not drawn) | 0.1% (inactive)
41 | CCSc1nc(N)nc(-c2cccs2)c1C#N | -29% (inactive)
42 | CCOC(=O)C1(CCc2ccccc2)CCN(C(=O)CCn2cnnn2)CC1 | -48% (inactive)
43 | CSc1ccccc1OCc1cc(C(=O)N2CCC(Oc3cccnc3)CC2)no1 | -30.2% (inactive)
44 | COc1ccc(C)cc1-n1nc2ccccc2n1 | -40% (inactive)
45 | COc1cc(/C=c2\sc3nc(-c4ccncc4)nn3c2=O)ccc1OC(C)=O | -18.6% (inactive)
46 | CCC(C(=O)N1CCN(c2ncccn2)CC1)c1ccccc1 (stereo not drawn) | 4.2% (inactive)
47 | CCn1c(CC(=O)Nc2ccc(OC)cc2)nnc1SCC(=O)N1CCOCC1 | -21.2% (inactive)
48 | CCOC(=O)c1c(C)[nH]c(C(=O)CSc2nc(C)cc(C)n2)c1C | -15.5% (inactive)

Row | SMILES | inhibition
49 | Cc1ccc2c(c1)N(C(=O)CCC(=O)NCc1cccnc1)CC(C)O2 (stereo not drawn) | -33% (inactive)
50 | CC(C)Cc1nnc(NC(=O)CCC(=O)NC2CCCC2)s1 | -20.3% (inactive)
51 | CCOc1ccc(C(=O)CCN2CCCCCC2)cc1 | 70.2% (active)
52 | CCOC(=O)N1CCN(C(=O)CSCC(=O)Nc2nc(-c3ccccc3)cs2)CC1 | -14% (inactive)
53 | CCOC(=O)CCCCCN1C(=O)c2cccc3cccc(c23)C1=O | -23.8% (inactive)
54 | Cc1cc(N2CCN(c3nc(-c4ccc([N+](=O)[O-])cc4)cs3)CC2)c2ccccc2n1 | 3.5% (inactive)
55 | COc1cc2c3nnc(-c4ccc(F)cc4)c-3cn(Cc3ccc(C)cc3)c2cc1OC | -31.5% (inactive)
56 | COc1ccc(N(C)C(=O)c2cnc(N3CCN(c4ncccn4)CC3)c3ccccc23)cc1 | -20% (inactive)
57 | COc1cc(C(=O)NC(=S)N(C)Cc2ccccc2)cc(OC)c1OC | -14.8% (inactive)
58 | Cc1c(C(=O)Nc2ccccc2)sc2nc(-c3ccccc3)cn12 | -15.4% (inactive)
59 | c1ccc(COn2nnc3ccccc32)c(COn2nnc3ccccc32)c1 | -7.5% (inactive)
60 | COc1ccc(-c2nc3c4c(ncn3n2)-c2ccccc2CC42CCCC2)cc1 | -3.6% (inactive)
61 | Cc1ccc(CN(Cc2cc3cc(C)ccc3[nH]c2=O)C(=O)N2CCOCC2)cc1 | -1.5% (inactive)
62 | O=C(Nc1ccccc1)c1c(F)cccc1F | -2.4% (inactive)
63 | Cc1ccccc1NC(=O)c1ccccc1-c1ccccc1 | -24.9% (inactive)
64 | Cc1onc(-c2c(F)cccc2Cl)c1C(=O)NC1=NCCS1 | -2% (inactive)
65 | Cn1ncnc1SCc1cn2cccnc2n1 | -16.1% (inactive)
66 | C[C@@H]1ON(C2CCCCC2)[C@H]2c3nc4ccccc4n3C[C@@H]12 | -10.2% (inactive)
67 | CC(=O)Nc1ccc2sc(C)nc2c1 | -14.2% (inactive)
68 | O=Cc1[nH]c2ccccc2c1N(C(=O)CCl)c1ccc([N+](=O)[O-])cc1 | 19.2% (inactive)
69 | CCC/C(O)=C1\C(=O)CCCC1=NCCc1c(C)[nH]c2ccc(OC)cc12 | 65.4% (active)
70 | CCC(C)C(=O)Nc1cc(C(=O)OC)ccc1C(=O)OC (stereo not drawn) | -11.8% (inactive)
71 | CN(C)c1nc(C=C(C#N)C#N)c(Cl)n1-c1ccc(F)cc1 | 80.7% (active)
72 | Cc1c(NC(=O)CC(=O)Nc2c(C)n(C)n(-c3ccccc3)c2=O)c(=O)n(-c2ccccc2)n1C | 14.4% (inactive)

Row | SMILES | inhibition
73 | CC(C)(C)OC(=O)N1CCC(CC2CC(c3cccc(Br)c3)=NO2)(C(=O)O)CC1 (stereo not drawn) | -12.7% (inactive)
74 | Cc1cc(C)c2c(N)c(C(=O)c3ccc(Cl)cc3)sc2n1 | 6.3% (inactive)
75 | O=c1c2ccccc2cnn1CCOc1ccccc1 | 67.1% (active)
76 | O=C(NC1CCCC1)C(c1ccc(F)cc1)N(C(=O)c1csnn1)c1ccccc1 (stereo not drawn) | -27.7% (inactive)
77 | COc1ccc(C(C)=O)cc1CSc1ncccn1 | -32.9% (inactive)
78 | COCCn1c(C)cc(C2=NNC(=NC3CC3)SC2)c1C | 107% (active)
79 | COc1ccc(-n2c(Cc3cccn3C)nnc2SCC(=O)Nc2cccc(C)c2C)cc1 | 33.3% (inactive)
80 | N#CC(C#N)=C(Nc1ccccc1)c1ccccc1 | 32.8% (active)
81 | Cc1ccc(CNC(=O)c2ccccc2NS(=O)(=O)c2ccc(Cl)nc2)cc1 | 5.6% (inactive)
82 | CCOC(=O)C1=C(C)N=C2c3ccccc3C(=O)C2C1c1ccc(Cl)cc1 (stereo not drawn) | 16.6% (inactive)
83 | COc1ccc(CNC(=O)CSc2nnc(NC(=O)c3ccccc3F)s2)cc1 | -52.7% (inactive)
84 | COCCCNC(=S)NNC(=O)Cn1nc(C)c(Br)c1C | 0.3% (inactive)
85 | COc1cccc(NC(C)C(=O)N2CC(C)OC(C)C2)c1 (stereo not drawn) | -26.3% (inactive)
86 | Cc1ccccc1NC(=O)c1ccc(NS(=O)(=O)c2cc(C(C)(C)C)cc(C)c2C)cc1 | -29.6% (inactive)
87 | CCC(=O)Nc1cc2nn(-c3ccccc3)nc2cc1Cl | -22.2% (inactive)
88 | Cc1cc(NC(=O)CSc2cn(CCNC(=O)c3ccc(Cl)cc3)c3ccccc23)no1 | 75.9% (active)
89 | Cc1nn(-c2ncc(C(F)(F)F)cc2Cl)c(=O)n1-c1c(F)cccc1F | -38.4% (inactive)
90 | COc1ccc2cc(C(N)=O)c(=Nc3ccccc3)oc2c1 | 34.9% (inactive)
91 | CCOC(=O)N1CCN(S(=O)(=O)N2CCCC(C(=O)NCCc3ccccc3)C2)CC1 (stereo not drawn) | -26.5% (inactive)
92 | O=C1NC(=S)S/C1=C/c1ccc(N2CCOCC2)o1 | 27.5% (inactive)
93 | CC(NS(=O)(=O)c1ccc(NC(=O)N2CCCCC2)cc1)c1ccccc1 (stereo not drawn) | -19.3% (inactive)
